# In all, about 68,000 compounds went through this assay and about 2,700 (4%) showed an effect of 50% or more. For the sample, strong results were picked, then their nearest neighbours and some compounds at random.
# Tested on: Plasmodium berghei
# Test: Screen against P. berghei liver stage (PbLuc), transformed with Luciferase, at 2uM
# Format: functional, HepG2
# Conditions: tested at 2 uM
row,SMILES,INHIBITION [%]
1,Cc1cccc(N2CCN(C(=O)Cc3ccccc3O)C(C)C2)n1 (centres undefined),10.49
2,c1csc(-c2noc(C3CNC3)n2)c1,5.98
3,Cc1cccc(COc2ccc(C(C)NS(N)(=O)=O)cc2)c1 (centres undefined),9.42
4,Cn1ccnc1SCCNC1CCN(c2nc3ccccc3s2)CC1,-11.8
5,COc1c(Cl)cc(C(=O)NCCNc2ncccn2)cc1Cl,21.97
6,CC(C)NC(=O)[C@H]1C[C@@H]2[C@@H](C1)OCCN2Cc1cccs1,29.43
7,COCc1csc(NC(=O)NCc2ccccn2)n1,-4.91
8,O=C(c1ccccc1)N1CCC2(CC1)CNc1c(F)cccc12,-27.31
9,Cc1cc(C(=O)N(C)Cc2cccs2)nc(N2CCOCC2)n1,-3.54
10,CCN(CC)C1(Cc2cc(CC(C)C)on2)COC1,32.59
11,OCC(CO)N1CCC(c2nnc(Cn3ccnc3)n2C2CC2)CC1,32.26
12,COCC(=O)N1CCC(c2ccc(OC)cc2)C1 (centres undefined),56.21
13,Oc1cc(-c2nccs2)nc(C2CCN(Cc3cccs3)CC2)n1,-14.73
14,COc1cccc2c1CCC2NC(=O)NCc1csc(N(C)C)n1 (centres undefined),-57.02
15,Cc1ncccc1CNc1ccc(OCCO)nc1,3.49
16,CS(=O)(=O)CC1CCCN(C(=O)Cn2cccc(C(F)(F)F)c2=O)C1 (centres undefined),33.96
17,Cc1nc(CO[C@@H]2CN(Cc3cccnc3)[C@@H]3COC[C@@H]32)cs1,55.66
18,Brc1cccc(C2(CNCc3cc[nH]c3)CCOCC2)c1,10.93
19,CS(=O)(=O)NCc1cnc2n1CCN(Cc1ccsc1)CC2,-75.39
20,COc1ccc(C2=Nn3c(CCN)nnc3-c3ccccc3C2)cc1,54.73
21,CN1CCCC1CCNC(=O)c1ccccc1-n1cc(CN)cn1 (centres undefined),-10.49
22,C=C(C)CNC(=O)C1CCC(=O)N(C2CCCC2)C1 (centres undefined),2.52
23,COCCn1c2c(ccc1=O)CCN(C(=O)CC1CC1)CC2,-13.68
24,Cc1c(C)c(C)c2[nH]c(-c3cn(C4CCNCC4)nn3)nc2c1C,52.66
25,O=C(c1cscn1)N1CCC2(CN(Cc3ccoc3)C2)C1,46.87
26,Cc1nn(C)c(C)c1C1CCCN1Cc1cccc(OCC(N)=O)c1 (centres undefined),35.94
27,CC(C)C[C@@H](CO)n1cc(-c2cnc(-c3ccco3)nc2)nn1,-39.9
28,Cn1c(CN2CCCC2)nnc1C1CCCN(C(=O)C2CCOCC2)C1 (centres undefined),-19.54
29,O=C(Nc1ccc(Cl)cc1C(=O)NCCN1CCOCC1)c1ccco1,60.47

# Source: ChEMBL document CHEMBL4513216, “Probing the Open Global Health Chemical Diversity Library for Multistage-Active Starting Points for Next-Generation Antimalarials” (ACS Infect Dis, 2020)
